# Screening data (PubChem)
# JMJD2A Tudor: inhibitors of human JMJD2A Tudor domain; O75164; AlphaScreen JMJD2A-Tudor / H3K4me3 peptide binding; Potency, µM (top dose mostly 114 µM), for inactives: at the highest dose activity change, negative = inhibition, hits mostly inhibitors; 390,000 compounds, 4.4% hits; AID 504339; further: on the % scale 0 is the no-effect control and ±100 the full control effect; nearly all actives have a fitted effect of over 50% in size
# L3MBTL1 block: L3MBTL1 (human) inhibition; AlphaScreen L3MBTL1–H3K9me1 peptide binding; 230,000 compounds, 0.66% hits; Potency, µM (series often up to 57.1 µM), inactives show at the highest dose activity, negative = inhibition, usual class: inhibitors; Q9Y468; further: on the % scale 0 is the no-effect control and ±100 the full control effect; nearly all actives have a fitted effect of over 60% in size
#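 L3MBTL1 50 nM + b-AHA-H3(1-15)K9me1 75 nM, 30 min RT; compound added, 30 min RT; streptavidin donor/Ni-chelate acceptor beads 10 ug/mL each final, 30 min RT dark; AlphaScreen read.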
# G9a inh: inhibitors of human histone lysine methyltransferase G9a; G9a H3K9 monomethylation, AlphaScreen, 2 h; Q96KQ7; 350,000 compounds, 8.8% hits; Potency, µM (series often up to 102 µM), for inactives: at the top dose activity, negative = inhibition, hits mostly inhibitors; further: on the % scale 0 is the no-effect control and ±100 the full control effect; nearly all actives have a fitted effect of over 75% in size
# Target sequence (Q96KQ7 913-1193 limits assumed): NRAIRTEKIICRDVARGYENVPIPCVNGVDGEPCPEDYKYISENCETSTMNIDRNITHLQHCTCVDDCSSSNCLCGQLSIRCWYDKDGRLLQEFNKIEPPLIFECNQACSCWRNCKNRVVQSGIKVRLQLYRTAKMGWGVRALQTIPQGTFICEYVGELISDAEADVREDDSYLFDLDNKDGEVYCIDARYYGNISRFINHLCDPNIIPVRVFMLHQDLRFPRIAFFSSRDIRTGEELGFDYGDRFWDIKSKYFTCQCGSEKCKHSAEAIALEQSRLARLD
#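 G9a (20 nM) was preincubated 15 min with compound, then reacted 2 h at room temperature with 500 nM biotin-H3K9 peptide and 20 µM SAM. Monomethyl-H3K9 detected by AlphaScreen using anti-H3K9me1 antibody.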
# Sfp inh: inhibitors of Bacillus subtilis Sfp phosphopantetheinyl transferase; Q9F4F7; Biochemical Sfp PPTase activity, qHTS; Potency, µM, for inactives: largest response in the series, negative = inhibition, most hits filed as inhibitors; 310,000 compounds, 3.5% hits; AID 1490;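 further: the enzyme is Sfp with the accession as filed and its product quenches rhodamine fluorescence; 0% = enzyme reaction without inhibitor and -100% = no enzyme wells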
#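 Fluorescence-quenching assay with 15 nM Sfp, 5 uM rhodamine-CoA and 12.5 uM BHQ-2-labelled ybbR peptide in pH 7.6 Hepes/MgCl2 buffer. Enzyme was pre-incubated with compound for 15 min at room temperature. Rate was taken from the 30-min fluorescence change (525/598 nm).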
# HP1b binding inh: HP1-beta chromodomain-methylated histone interaction inhibition; 390,000 compounds, 0.56% hits; Potency, µM (titrated, usually from 114 µM), for inactives: at the top dose activity change, negative = inhibition, actives largely listed as inhibitors; P83916; AlphaScreen HP1-beta / biotin-H3K9me3 peptide binding; further: nearly all actives have a fitted effect of over 70% in size
# Target sequence (P83916 whole entry, looked up): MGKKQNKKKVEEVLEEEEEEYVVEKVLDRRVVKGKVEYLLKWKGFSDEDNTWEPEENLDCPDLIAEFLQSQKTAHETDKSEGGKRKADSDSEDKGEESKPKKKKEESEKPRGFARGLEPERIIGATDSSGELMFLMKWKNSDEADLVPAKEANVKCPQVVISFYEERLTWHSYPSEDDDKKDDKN
#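 HP1-beta protein (50 nM final) preincubated 30 min at room temperature with biotinylated H3(1-18)K9me3 peptide (50 nM) in PBS pH 7.4, 0.01% Tween-20, then compound added for 30 min. AlphaScreen streptavidin donor/nickel chelate acceptor beads (10 ug/mL final), 30 min dark, luminescence read.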
# BAZ2B inh: blocks human BAZ2B; 360,000 compounds, 4.4% hits; Potency, µM (titrated, usually from 114 µM), inactives show top-dose activity change, negative = inhibition, actives largely listed as inhibitors; AlphaScreen BAZ2B-H3K14Ac peptide displacement; further: on the % scale 0 is the no-effect control and ±100 the full control effect; nearly all actives have a fitted effect of over 60% in size
#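 In this displacement format the biotinylated H3(5-23) peptide acetylated at Lys14 serves as ligand at 50 nM, with BAZ2B at 50 nM in PBS pH 7.4 containing 0.01% Tween-20. Donor and acceptor beads are 10 ug/mL final.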
# * = called active by the depositor; ? = inconclusive; nt = no result given; [ ] = remark or other dose. An excerpt weighted towards active compounds, which were near 12% of everything screened. The call rests on the fitted dose curve; in most records, active means well fitted curve in the direction sought with a large enough effect; inconclusive means small, poorly fitted or top-dose-only effect, or another doubt; inactive means no such curve, though single readings can be large; an effect the other way counts as inactive or inconclusive. Potency means the concentration at half of the fitted maximal effect.
SMILES,JMJD2A Tudor,L3MBTL1 block,G9a inh,Sfp inh,HP1b binding inh,BAZ2B inh
Cc1ccc(F)c(C2C3C=CCCC3(C)C(=O)N2Cc2ccccc2)c1 (stereo unspecified),-3%,nt,nt,28µM*,36%,nt
COc1ccc(C2=CSC(/N=C/c3ccc(F)cc3)=NN2)cc1,?,-8%,25µM*,28µM*,?,1%[57.1 µM]
N#CC1=C2SCN(Cc3ccco3)CN2C(=O)CC1c1ccc(Cl)cc1 (stereo unspecified),?,-6%,1µM*,2.5µM*,?,nt
Cc1cccc(OCc2n[nH]c(=S)n2-c2ccccc2)c1,?,0%,nt,11%,7%,?
CC(C)CCn1c(=S)[nH]c2ncccc2c1=O,?,1%,12%,15%,41%,5%
Cc1ccc(NNC(=O)C(O)(c2cccc(C(F)(F)F)c2)c2cccc(C(F)(F)F)c2)cc1,-24%,-6%,32µM*,15%,13%,-28%
COc1ccccc1-n1c(SCC(=O)Nc2ccc(F)cc2)nc2c(c1=O)SCC2,-19%,-2%,50µM*,-19%,19%,-29%
CCN(CC)CC1CCN(c2ncc3ncnc(Nc4ccc(F)c(Cl)c4)c3n2)CC1,nt,nt,-4%[59 µM],-21%,nt,nt
C/C(=C\c1ccco1)C1C(C#N)=C(N)OC2=C1C(=O)CC(C)(C)C2 (stereo unspecified),?,-22%,?,20µM*,3%,?
CCC(C)NC(=O)CN1C(=O)c2cccnc2Oc2ccc(C)cc21 (stereo unspecified),50µM*,nt,-5%[59 µM],nt,40%,13%
Cc1ccccc1C(=O)Nc1nc(=S)ss1,?,-4%,13µM*,22µM*,-42%,2%
Cc1ccc(CNC(=O)c2ccc3c(O)c(S(=O)(=O)c4ccc(Cl)cc4)c(=O)[nH]c3c2)cc1,-3%,nt,-6%[59 µM],nt,30%,-11%
CCCCNc1nnc(SCC(=O)c2c[nH]c3ccccc23)s1,-10%,-4%,28µM*,3%,33%,-5%
C/C(=N\Nc1ccc(Cl)c(C(=O)O)c1)c1cccc2ccccc12,56µM*,nt,10µM*,-10%,79µM*,?
COc1ccccc1C(=O)NC(=S)N1CCc2ccccc21,?,-4%[11.4 µM],45µM*,-7%,1%,-36%
O=[N+]([O-])c1cc([N+](=O)[O-])c(Oc2ccccc2F)cc1NN1CCCCC1,?,-9%,nt,12%,-18%,?
Cc1ccc(C(=O)Nc2nc(-c3ccccn3)cs2)cc1S(=O)(=O)N1CCOCC1,-96%,?,?,nt,-30%,25µM*
N#Cc1c(-c2ccco2)cc(C2CC2)nc1N,-1%,5%,14µM*,32µM*,30%,-2%
Cc1ccc(CN2C(=O)C3CCCN3c3ccc(S(=O)(=O)N4CCOCC4)cc32)cc1 (stereo unspecified),nt,-3%,13µM*,21%,nt,-6%
COc1ccc(Cl)cc1NC(=O)CCn1cnc2ccccc2c1=O,-14%,nt,?,-5%,19%,-4%
O=C(Nc1nnc(SCC(=O)N2CCCCC2)s1)C1CCCCC1,-33%,?,4µM*,-13%,14%,-1%
CC(C)(C)NC(=O)Nc1nnc(SCC(=O)NC2CCCCC2)s1,-1%,-10%,-13%,nt,39%,-4%
Cc1cc(C)cc(C(=O)N2CC(=O)Nc3ccc(Br)cc3C2c2ccccc2)c1 (stereo unspecified),-26%,nt,-11%[59 µM],nt,7%,-13%
O=C(Cc1ccccc1Cl)c1ccccc1,40%,nt,nt,nt,28%[57 µM],nt
COc1ccc(CNC(=O)c2cnc3n(c2=O)CCS3)cc1,-11%,6%,45µM*,8%,38%,7%
SMILES,JMJD2A Tudor,L3MBTL1 block,G9a inh,Sfp inh,HP1b binding inh,BAZ2B inh
c1ccc(-c2ccccc2OCCCCN2CCCCCC2)cc1,22µM*,-5%,7.9µM*,-7%,-39%,50µM*
O=c1c(-c2ccc(Cl)cc2)nc2cnc(N3CCNCC3)nc2n1Cc1cccs1,nt,nt,6%[0.501 µM],28µM*,nt,nt
CC(C)C1=CC2=CCC3C(C)(C(=O)O)CCCC3(C)C2CC1 (stereo unspecified) (tested in a mixture with another compound),nt,-6%,71µM*,3%,nt,-2%
CCc1cccc(CC)c1N(COC)C(=O)Cn1c(C(C)O)nc2ccccc21 (stereo unspecified),-18%,4%,3%[2.33 µM],89µM*,24%,0%
COc1cc2cc3c4c(cc(OC)c(OC)c4c2cc1OC)CCN3C,nt,nt,nt,71µM*,nt,nt
Clc1ccccc1CSc1nnc(-c2ccncc2)o1,-11%,5%,47%,4%,33%,-2%
CCc1ccc2nc(N3CCC(C(=O)NCCC(C)C)CC3)sc2c1,-13%,nt,14µM*,nt,19%,-2%
CC1(C)Oc2ccc3ccc(=O)oc3c2/C(=C/Nc2ccc(O)cc2)C1=O,-13%[11.4 µM],?,-39%,20%,?,-1%
CN(Cc1ccco1)c1ncnc2ccc(-c3ccc4c(c3)OCO4)cc12,?,-6%,-4%[12.7 µM],45µM*,1%,-10%
CCC/C=C/C(C)O (stereo unspecified),nt,nt,nt,-1%,nt,nt
CCNCC(=O)Nc1ccc(N2CCOCC2)cc1,-16%,11%,?,-2%,19%,?
COC(=O)C1C(=O)N2CCCSC2=C(C#N)C1c1cccs1 (stereo unspecified),-14%,3%,?,0%,31%,-21%
O=C1C2C3C=CC(C3)C2C(=O)N1CNc1ccc(O)cc1 (stereo unspecified),nt,?,2.2µM*,56µM*,nt,45µM*
Cn1c(C(=O)NCC2CCCO2)cc2c(=O)n(C)c3ccccc3c21 (stereo unspecified),-4%,5%,?,20%,48%,2%
COc1ccc(N2CCN(S(=O)(=O)CCNC(=O)COc3ccccc3F)CC2)cc1,-18%,nt,?,nt,9%[57 µM],-6%
O=C(N/N=C1\CCCc2ccccc21)c1ccccc1[N+](=O)[O-],3%,-8%,21%[59 µM],-6%,10%,4%
CCCCC(=O)OCc1c(-c2ccccc2)ncc2ccccc12,52%,25%,7%[0.501 µM],nt,101%,29%
COc1ccc(Cl)cc1NC(=O)Cn1c(=O)n(CCC(=O)NCc2ccc3c(c2)OCO3)c(=O)c2ccccc21,-6%,nt,-14%[59 µM],nt,19%,-37%
CCN1CCCC(Sc2nc3c([nH]2)c(=S)n(C)c(=O)n3C)C1 (stereo unspecified),2%,nt,?,?,25%,-3%
